This assay has as its target Nonstructural protein 3 (Zika virus) (UniProt A0A024AXB9).

The structures appear in SMILES notation. The campaign covered roughly 2,700 compounds. About 160 (5.9%) showed an effect of 50% or more. For the sample, strong results were picked, then their nearest neighbours and some compounds at random.

Sequence of Nonstructural protein 3 (Zika virus) (A0A024AXB9 as listed by the source): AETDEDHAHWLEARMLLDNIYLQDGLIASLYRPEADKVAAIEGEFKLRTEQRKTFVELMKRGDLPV

As usually defined, the inhibition is the change of the read-out against control, counted positive when it falls. Consider `CCn1ccnc(N2CC[C@H](c3cccnc3)C2)c1=O`, for which the inhibition runs as follows: (PRVABC59, Concentration 49.5 uM, Number of replicates 2.0, Standard deviation 0.6295639977718405 %) 11.1%; (PRVABC59, Concentration 99.01 uM, Number of replicates 2.0, Standard deviation 0.9611868657983497 %) 17.2%; (PRVABC59, Concentration 198.0 uM, Number of replicates 2.0, Standard deviation 2.077820749798943 %) 29.9%.
For the molecule `O[C@@H]1CNC[C@H]1c1c[nH]c2ccccc12`, the inhibition by setting is: (PRVABC59, Concentration 49.5 uM, Number of replicates 2.0, Standard deviation 0.0908773719339778 %) 4.36%; (PRVABC59, Concentration 99.01 uM, Number of replicates 2.0, Standard deviation 0.868383551474818 %) 12%; (PRVABC59, Concentration 198.0 uM, Number of replicates 2.0, Standard deviation 1.0703330421004655 %) 25.3%.
Regarding `CCn1ccnc(N2CC[C@H](C#N)C2)c1=O`, the inhibition runs as follows: (PRVABC59, Concentration 50.0 uM, Number of replicates 1.0) 9.92%; (PRVABC59, Concentration 100.0 uM, Number of replicates 2.0, Standard deviation 3.4431722905816002 %) 15.4%; (PRVABC59, Concentration 200.0 uM, Number of replicates 3.0, Standard deviation 5.353488841443075 %) 26.6%.
On to `CCn1ccnc(N2CC[C@@H](CC#N)C2)c1=O`, for which the inhibition is, setting by setting: (PRVABC59, Concentration 49.5 uM, Number of replicates 2.0, Standard deviation 4.2825905047110036 %) 7.54%; (PRVABC59, Concentration 99.01 uM, Number of replicates 2.0, Standard deviation 3.0053265516656906 %) 14.9%; (PRVABC59, Concentration 198.0 uM, Number of replicates 2.0, Standard deviation 1.5959318913639373 %) 26%.
On to `CCn1ccnc(N(C)[C@@H](CO)Cc2c[nH]c3ccccc23)c1=O`, for which the inhibition is, setting by setting: (PRVABC59, Concentration 49.5 uM, Number of replicates 2.0, Standard deviation 1.5047267855359387 %) 5.63%; (PRVABC59, Concentration 99.01 uM, Number of replicates 2.0, Standard deviation 0.8040526249565179 %) 13%; (PRVABC59, Concentration 198.0 uM, Number of replicates 2.0, Standard deviation 1.5605190977207197 %) 25.3%.
As for `c1ccc2c(CN3CCC(c4c[nH]c5ncccc45)CC3)c[nH]c2c1`, the inhibition (PRVABC59, Concentration 49.5 uM, Number of replicates 2.0, Standard deviation 1.5803867849339672 %) amounted to 58.2%; the inhibition (PRVABC59, Concentration 99.01 uM, Number of replicates 2.0, Standard deviation 1.538935865185685 %) was found to be 72.5%; the inhibition (PRVABC59, Concentration 198.0 uM, Number of replicates 2.0, Standard deviation 1.43011742277759 %) was 82.3%.
For the molecule `c1ccc2c(CN3CCC(c4c[nH]c5cccnc45)CC3)c[nH]c2c1`, the inhibition (PRVABC59, Concentration 49.5 uM, Number of replicates 2.0, Standard deviation 1.80837898184189 %) was 63.8%; the inhibition (PRVABC59, Concentration 99.01 uM, Number of replicates 2.0, Standard deviation 1.3316731742493602 %) worked out at 74.9%; the inhibition (PRVABC59, Concentration 198.0 uM, Number of replicates 2.0, Standard deviation 0.976733320927472 %) was 81.5%.
`O[C@@H]1CN(Cc2c[nH]c3ccccc23)CC[C@@H]1c1ccccc1`: the inhibition by setting is: (PRVABC59, Concentration 49.5 uM, Number of replicates 2.0, Standard deviation 0.3811882362248968 %) 52.4%; (PRVABC59, Concentration 99.01 uM, Number of replicates 2.0, Standard deviation 0.3137721603955992 %) 68%; (PRVABC59, Concentration 198.0 uM, Number of replicates 2.0, Standard deviation 0.1218792449994391 %) 78.3%.
For the molecule `C[C@@H](CO)N1CC[C@H](c2c[nH]c3ccccc23)C1`, the inhibition reads like this: (PRVABC59, Concentration 49.5 uM, Number of replicates 2.0, Standard deviation 2.959092091051968 %) -1.43%; (PRVABC59, Concentration 99.01 uM, Number of replicates 2.0, Standard deviation 1.9403190167556676 %) 0.816%; (PRVABC59, Concentration 198.0 uM, Number of replicates 2.0, Standard deviation 2.4285693519175138 %) 5.47%.
Regarding `C[C@@H](Cc1c[nH]c2ccccc12)N1CC[C@H](n2ncc3ccccc32)C1`, the inhibition (PRVABC59, Concentration 49.5 uM, Number of replicates 2.0, Standard deviation 0.39220306220212786 %) stood at 9.38%; the inhibition (PRVABC59, Concentration 99.01 uM, Number of replicates 2.0, Standard deviation 0.9766631885715499 %) is 10.3%; the inhibition (PRVABC59, Concentration 198.0 uM, Number of replicates 2.0, Standard deviation 1.7687599327172854 %) turned out to be 8.18%.
Take `c1cnc2c(C3CCN(Cc4c[nH]c5ncccc45)CC3)c[nH]c2c1`: the inhibition came out at 7.76% (PRVABC59, Concentration 49.5 uM, Number of replicates 2.0, Standard deviation 1.618110911749522 %); 16.5% (PRVABC59, Concentration 99.01 uM, Number of replicates 2.0, Standard deviation 1.5506891039488269 %); 29.8% (PRVABC59, Concentration 198.0 uM, Number of replicates 2.0, Standard deviation 1.1046722712184134 %).
`c1cc(CN2CCC(c3c[nH]c4ncccc34)CC2)c2[nH]ccc2c1`: the inhibition amounted to 22.9% (PRVABC59, Concentration 49.5 uM, Number of replicates 2.0, Standard deviation 0.810920201040277 %); 30.1% (PRVABC59, Concentration 99.01 uM, Number of replicates 2.0, Standard deviation 0.8653267248460199 %); 32% (PRVABC59, Concentration 198.0 uM, Number of replicates 2.0, Standard deviation 1.207313671508752 %).
With `O[C@H]1CCCN(Cc2c[nH]c3ccccc23)C1`, the inhibition is, setting by setting: (PRVABC59, Concentration 49.5 uM, Number of replicates 2.0, Standard deviation 18.69396289412785 %) 21%; (PRVABC59, Concentration 99.01 uM, Number of replicates 2.0, Standard deviation 0.9286103864725214 %) 13.9%; (PRVABC59, Concentration 198.0 uM, Number of replicates 2.0, Standard deviation 2.4132961769541357 %) 24.7%.

For the origin of these results see ChEMBL document CHEMBL5606458, “ASAP - ZIKV NS2B-NS3 protease fluorescence single point” (2024).
